Results filed as inconclusive are left out. The source made the active and inactive calls. Unless noted, calls follow the shape of the full dose curve.
How the values were obtained:
[1] = qHTS assay to identify small molecule antagonists of the vitamin D receptor (VDR) signaling pathway - cell viability counter screen (AID 743225; active = well fitted curve in the direction sought with a large enough effect in the repeat runs; an effect the other way counts as inactive or inconclusive; also: nearly all actives have a fitted effect of over 50% in size; also: potency is read from the fitted curve at half-maximal effect; as to viability change, negative = cytotoxic: % is scaled to controls: 0 for no effect and ±100 for the full control effect)
Summary of the method: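 VDR-bla HEK 293T cells, 4 h pre-incubation at 37C, then compound plus 1-alpha,25-dihydroxyvitamin D3 (3 nM final) for 16 h. After the beta-lactamase FRET read, CellTiter-Glo was added to the same wells; luminescence after 30 min at room temperature.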

[2] = qHTS assay to identify small molecule agonists of the NFkB signaling pathway (AID 1159509; active = well fitted curve in the direction sought with a large enough effect in the signal ratio in the repeat runs, not every such curve was filed as active; the % refers to the signal ratio; also: series mostly up to about 61 µM; % is scaled to controls: 0 for no effect and ±100 for the full control effect)
Summary of the method: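 Agonist activity was read as beta-lactamase-driven FRET change (460 and 530 nm emission, 405 nm excitation) following 1.5 hr substrate loading at room temperature. Beforehand, ME-180 NFkB-bla reporter cells were treated with compounds for 5 hr at 37 C.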

[3] = qHTS assay to identify small molecule agonists of the NFkB signaling pathway - cell viability counter screen (AID 1159515); also: series mostly up to about 61 µM; % is scaled to controls: 0 for no effect and ±100 for the full control effect; nearly all actives have a fitted effect of over 55% in size
Summary of the method: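 Tox21 library compounds were tested for cytotoxicity against NFkB-bla ME-180 cells during a 5 hr exposure at 37 C. CellTiter-Glo luminescence served as the viability read-out.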

[4] = qHTS assay to identify small molecule agonists of the endoplasmic reticulum stress response signaling pathway (AID 1159516; active = well fitted activation curve with a large enough effect in the signal ratio in the repeat runs, not every such curve was filed as active; the % refers to the signal ratio; also: % is scaled to controls: 0 for no effect and ±100 for the full control effect)
Summary of the method: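 Fluorescence at 460 and 530 nm (405 nm excitation) reports beta-lactamase from an ER stress response element in HeLa cells treated 5 hr at 37 C.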

[5] = target: Nuclear receptor ROR-gamma (Homo sapiens) (UniProt P51449); assay: qHTS assay to identify small molecule antagonists of the retinoid-related orphan receptor gamma (ROR-gamma) signaling pathway (AID 1159521; active = well fitted curve in the direction sought with a large enough effect in the repeat runs; an effect the other way counts as inactive or inconclusive; also: nearly all actives have a fitted effect of over 50% in size; also: potency is read from the fitted curve at half-maximal effect)
Summary of the method: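 Tet-on RORγ CHO cells carrying a ROR response element–luciferase reporter were pretreated with compounds for 2 h, then induced with 1 uM (final) doxycycline hyclate for 16 h at 37 C. Antagonism was read as decreased ONE-Glo luminescence.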

[6] = qHTS assay to identify small molecule agonists of the AP-1 signaling pathway - cell viability counter screen (AID 1159525); also: nearly all actives have a fitted effect of over 55% in size
Summary of the method: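 Each titration point was normalised to DMSO and tetra n-octyl ammonium bromide controls. The read was Cell Titer Glo luminescence after 30 min at RT, following 5 h compound exposure of ME-180 AP-1-bla cells at 37 °C.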

[7] = qHTS assay to identify small molecule agonists of the AP-1 signaling pathway (AID 1159526); also: % is scaled to controls: 0 for no effect and ±100 for the full control effect
[8] = target: Retinoic acid receptor RXR-alpha (Homo sapiens) (UniProt P19793); assay: qHTS assay to identify small molecule agonists of the RXR signaling pathway (AID 1159527); also: % is scaled to controls: 0 for no effect and ±100 for the full control effect; nearly all actives have a fitted effect of over 35% in size
Summary of the method: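 GeneBLAzer RXR-alpha-UAS-bla HEK 293T cells in medium with 2% charcoal-stripped FBS, pre-incubated 5 hr at 37 C, then exposed to compounds 16 hr. Beta-lactamase reporter read by FRET substrate, 2 hr room temperature, 460/530 nm emission.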

[9] = qHTS assay to identify small molecule antagonists of the retinoid-related orphan receptor gamma (ROR-gamma) signaling pathway - cell viability counter screen (AID 1159520; active = well fitted curve in the direction sought with a large enough effect in the repeat runs; an effect the other way counts as inactive or inconclusive; also: % is scaled to controls: 0 for no effect and ±100 for the full control effect; nearly all actives have a fitted effect of over 50% in size)
Summary of the method: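 Tet-on ROR gamma CHO cells (1,000/well) were plated 4 hr, given compounds in DMSO for 2 hr at 37 C, then induced with 1 uM final doxycycline for 16 hr. Viability was read as ATP by CellTiter-Glo luminescence after 30 min.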

[10] = qHTS assay to identify small molecule agonists of the endoplasmic reticulum stress response signaling pathway - cell viability counter screen (AID 1159517); also: nearly all actives have a fitted effect of over 50% in size; also: potency is read from the fitted curve at half-maximal effect
Summary of the method: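 Cpd-treated ESRE-bla HeLa (5 hr, 37 C) → LiveBLAzer 2 hr RT → CellTiter-Glo 30 min RT → luminescence.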

Retinoic acid receptor RXR-alpha (Homo sapiens), sequence (P19793 whole entry, looked up): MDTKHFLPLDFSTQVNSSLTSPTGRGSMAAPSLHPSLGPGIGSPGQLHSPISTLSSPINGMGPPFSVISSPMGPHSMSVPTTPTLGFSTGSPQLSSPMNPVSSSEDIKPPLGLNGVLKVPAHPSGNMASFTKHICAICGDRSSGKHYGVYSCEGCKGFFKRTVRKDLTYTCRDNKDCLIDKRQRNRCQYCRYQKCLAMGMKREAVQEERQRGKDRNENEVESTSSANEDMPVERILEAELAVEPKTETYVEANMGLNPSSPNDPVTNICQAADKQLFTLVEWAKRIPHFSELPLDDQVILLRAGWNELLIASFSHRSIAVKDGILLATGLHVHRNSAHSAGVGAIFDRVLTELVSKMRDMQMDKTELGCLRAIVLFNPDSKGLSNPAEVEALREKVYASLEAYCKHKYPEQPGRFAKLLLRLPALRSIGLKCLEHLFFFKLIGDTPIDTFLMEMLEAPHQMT

CCOC(=O)C(C)O (configuration not stated)
inactive: Potency [1] | outcome [2] | Potency [3] | Potency [4] | Potency [5] | Potency [6] | outcome [7]

CCC(Cl)CC(Cl)C(Cl)C(Cl)C(Cl)C(C)Cl (configuration not stated)
inactive: viability change, negative = cytotoxic [1] 6.69% [at 15.1 µM] | activation [2] -0.489% [at 15.1 µM] | activity, negative = cytotoxic [3] 0.94% [at 15.1 µM] | activation [4] -4.87% [at 15.1 µM] | activity change, negative = inhibition [5] 79.2% [at 19 µM] | viability change, negative = cytotoxic [6] -14.2% [at 15.8 µM] | activation [7] 9.95% [at 15.8 µM] | activation [8] -0.0074% [at 15.8 µM]

CC(C)(C)C1(CCc2ccc(Cl)cc2)CO1 (configuration not stated)
inactive: Potency [1] | outcome [2] | Potency [3] | Potency [4] | Potency [9] | Potency [6] | Potency [8]

CC(C)C(O)C(C)(C)CO (configuration not stated)
active: Potency [5] 22.4 µM
inactive: Potency [1] | outcome [2] | Potency [3] | Potency [4] | Potency [6]

O=C1NC(=O)c2cccc3cccc1c23
inactive: Potency [1] | outcome [2] | Potency [3] | Potency [4] | Potency [5] | Potency [6] | outcome [7]

COC(CC(C)CCCC(C)(C)O)OC (configuration not stated)
inactive: Potency [1] | outcome [2] | Potency [3] | Potency [4] | Potency [5] | Potency [6] | outcome [7]

Cc1ccc2c(c1[N+](=O)[O-])C(=O)c1ccccc1C2=O
inactive: Potency [1] | outcome [2] | Potency [3] | Potency [4] | Potency [9]

CCCCCCCCCCCSCC(=O)O
active: Potency [1] 21.9 µM
inactive: outcome [2] | Potency [3] | Potency [4] | Potency [9] | Potency [6] | outcome [7]

[Cl][Nd]([Cl])[Cl]
inactive: Potency [1] | outcome [2] | Potency [3] | Potency [4] | Potency [6] | outcome [7] | Potency [8]

CCCCC(CC)COS(=O)(=O)O (configuration not stated)
inactive: Potency [1] | outcome [2] | Potency [3] | Potency [10] | Potency [9] | Potency [5] | Potency [6] | outcome [7] | Potency [8]

CC1CCC(C(C)CS)CC1S (configuration not stated)
inactive: Potency [1] | outcome [2] | Potency [3] | Potency [9] | Potency [5] | Potency [6] | outcome [7] | Potency [8]
active: Potency [10] 19.5 µM

CCC(=O)OCc1ccc(OC)cc1
inactive: outcome [2] | Potency [3] | Potency [10] | Potency [9] | Potency [5] | Potency [6] | outcome [7]

CCC(CO)(CO)[N+](=O)[O-]
inactive: Potency [1] | outcome [2] | Potency [3] | Potency [10] | Potency [9] | Potency [5] | Potency [6] | outcome [7] | Potency [8]

CCCCCc1ccco1
inactive: outcome [2] | Potency [3] | Potency [10] | Potency [9] | Potency [5] | Potency [6] | outcome [7]

Source: PubChem BioAssay (Tox21)
